Source: the supplement of paper PMC10477191
± gives the standard deviation of the averaged measurements.

These compounds were tested on Drosophila ezoana antennal basiconic sensillum ab7 (assay: odor-evoked OSN spike response (post minus pre-stimulus); higher = stronger neuronal excitation). Conditions: odor dilution: 10^-4.
Experimental: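 Single sensillum recordings from antennal basiconic sensilla of D. ezoana. A 500 ms pulse of odorant (10^-4 in mineral oil or DMSO) was delivered; the response is the change in action potential frequency between the 1 s pre- and post-stimulus windows (spikes/s).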
In the case of `CCCCC(C)=O` [2-hexanone], the “odor-evoked OSN spike response” value is reported as 50.2 ± 29 spikes/s. In the case of `C[C@H]1CCC[C@@]2(C)CCCC[C@]12O` [geosmin], the “odor-evoked OSN spike response” value is reported as 3.51 ± 21 spikes/s. With `CCCC(=O)CC` [3-hexanone] the “odor-evoked OSN spike response” value was 53.1 ± 33 spikes/s. `CCCCC(C)O` (centres undefined) [2-hexanol] was tested, and the “odor-evoked OSN spike response” value was 56.1 ± 29 spikes/s. `CCOC(=O)C(C)O` (centres undefined) [Ethyl lactate] was tested, and the “odor-evoked OSN spike response” value was 60.2 ± 36 spikes/s. For `CCCCCCCC(C)O` (centres undefined) [2-nonanol], the “odor-evoked OSN spike response” value was 52.3 ± 32 spikes/s. `CCCCCC(=O)OCC` [ethyl hexanoate] was tested, and the “odor-evoked OSN spike response” value was 74.4 ± 40 spikes/s. With `CC(=O)CCC=C(C)C` [6-methyl-5-hepten-2-one] the “odor-evoked OSN spike response” value was 140 ± 40 spikes/s. With `CCCCCC(C)=O` [2-heptanone] the “odor-evoked OSN spike response” value was 138 ± 39 spikes/s. In the case of `CCCCCOC(C)=O` [pentyl acetate], the “odor-evoked OSN spike response” value is reported as 59.2 ± 30 spikes/s. For `CCCCCCCC(C)=O` [2-nonanone], the “odor-evoked OSN spike response” value was 66.8 ± 40 spikes/s. With `CCCCCCO` [1-hexanol] the “odor-evoked OSN spike response” value was 53.6 ± 33 spikes/s. In the case of `CCOC(=O)CC(C)O` (centres undefined) [Ethyl-3-hydroxybutyrate], the “odor-evoked OSN spike response” value is reported as 80.1 ± 47 spikes/s. `C=CC(O)CCCCC` (centres undefined) [1-octen-3-ol] was tested, and the “odor-evoked OSN spike response” value was 107 ± 43 spikes/s.
